Laboratory results reported in PubChem BioAssay.

Assay: probe aLAP1 signal on lysate-treated microarray – cell lysate, small-molecule microarray, COS7 lysate, primary screen (AID 1124);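 note: lysate comes from COS7 cells expressing LAP1 and is applied at 0.3 µg/mL; score merges spot fluorescence near 667 nm with signal-to-noise over triplicate slides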
Conditions: probe aLAP1, fluorescence, higher = more signal
Work on `CC(C)=CCN[C@H](CO)c1ccccc1` yielded a composite z-score of -0.021.
Work on `CCCC#C[Si](O[C@H](CC)c1cn(Cc2cccc(Cl)c2)nn1)(C(C)C)C(C)C` yielded a composite z-score of 0.249.
Compound `C=CCOC(=O)[C@H]1[C@@H]2C(=O)O[C@@H](c3ccccc3)[C@@H](c3ccccc3)N2[C@@H](c2ccc(OCCOC(=O)[C@H]3C[C@H]4C(=O)N[C@@H](CCCCNC(C)=O)C(=O)N4[C@H]3c3cccc(OCCO)c3)cc2)[C@]12C(=O)Nc1ccccc12` has a composite z-score of 0.168.
`C=C(COC)/C(=C/C[C@@H](OC(=O)c1ccncc1)c1ccc(CO)o1)c1cc(C(=O)OC)ccc1OC` showed a composite z-score of 1.46.
`CC(C)C(=C=CC[C@@H](O)c1ccc(OCCO)cc1)C[C@@H](O)COCc1ccccc1` showed a composite z-score of 0.664.
For `CCCCCCc1nc(-c2cc(C)c(OC)c(C)c2)cc2c1[Si](C(C)C)(C(C)C)OC2`, the composite z-score was -0.0553.
Compound `COc1cc2c(cc1O)C(C1CC1)N(Cc1sc3ccccc3c1Cl)CC2` (stereo not given) has a composite z-score of 0.862.
Compound `COCCOC(=O)N1C(=O)[C@@]2(c3cc(C#CCC(C(=O)OC)C(=O)OC)ccc31)[C@H](C(=O)N1CCN(c3ncccn3)CC1)[C@H]1C(=O)O[C@H](c3ccccc3)[C@H](c3ccccc3)N1[C@@H]2c1ccccc1OCCO` has a composite z-score of 0.698.
`C[C@H]1NC(=O)[C@@]23C(=O)N[C@@H](Cc4ccccc4)C2[C@H](C)[C@@]2(C)O[C@H]2C3/C=C/C/C=C\CNC(=O)[C@@H]2CCCN2C1=O` (stereo not given in full) showed a composite z-score of -0.301.
`CCOC(=O)C[C@H]1[C@H](OC(=O)c2ccc(C(=O)c3ccccc3)cc2)[C@@H](NC(=O)c2ccc3ccccc3n2)c2cc(OCCCO)ccc2N1C(=O)c1ccccc1` showed a composite z-score of 0.545.
